Reference: PubChem BioAssay (EPA / NIEHS)
“And” between values parts separate entries of the source, which are not always exact repeats. Equal entries are not always repeated. The source made the active and inactive calls. Rule for the calls: active = hit-call score of the fitted dose curve at least 0.9, where 1 is the maximum; inactive = score below 0.9.

Experiment: CCTE_Padilla_ZF_144hpf_TERATOSCORE: (Legacy) CCTE's 144 Hour Post-fertilization zebrafish Assay Teratoscore, Padilla Lab (AID 2283679);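 for AC50: teratogenicity score from eye scoring of death hatching and malformations at 144 hpf; higher score means more developmental defects relative to DMSO baseline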
Text: CCTE_Padilla_ZF_144hpf is a whole embryo, multiplexed assay. Zebrafish embryos were exposed to chemicals starting 6 hr post-fertilization for 5 days in 96-well plates. Developing larvae were examined microscopically daily for malformation and mortality.CCTE_Padilla_ZF_144hpf_TERATOSCORE is one of one assay component(s) measured or calculated from the CCTE_Padilla_ZF_144hpf assay. It is designed to make measurements of developmental malformations and mortality as detected with brightfield microscopy.Data from the assay component CCTE_Padilla_ZF_144hpf_TERATOSCORE was analyzed into 1 assay endpoint. This assay endpoint, CCTE_Padilla_ZF_144hpf_TERATOSCORE, was analyzed in the positive analysis fitting direction relative to DMSO as the negative control and baseline of activity. Using a type of morphological reporter, gain-of-signal activity can be used to understand changes in developmental defect as they relate to the whole embryo. To generalize the intended target to other relatable targets, this assay endpoint is annotated to the malformation intended target family, where the subfamily is total.
Zebrafish husbandry: Wild type adult zebrafish (Danio rerio; undefined outbred stock obtained from Aquatic Research Organisms, Hampton, NH, 03842) were housed in an AAALAC-approved animal facility at 28C with a 14:10 h light: dark cycle (lights on at 08:30 h). Adult fish (2-3 females per male; density = 15-20 adults per tank) were kept in one of several 9-liter (L) flow-through colony tanks (Aquaneering Inc., San Diego, CA). All adults in a colony tank were placed in a 2 L (static) breeding tank (Aquatic Habitats, Apopka, FL) one hour prior to light onset. Typically, adults from two to three colony tanks were mated on the same day. Two hours after light onset the adults were returned to the colony tank. All embryos were gathered from each breeder tank, pooled, and placed in a 28C water bath for 2 h, followed by two washes with 0.06% bleach (v/v) in 10% Hanks' Balanced Salt Solution (13.7 mM NaCl 0.54 mM KCl, 25 uM Na2HPO4, 130 uM CaCl2 100 um MgSO4 and 420 um NaHCO3,), hereafter referred to as Hanks' solution, for 5 min in order to remove any residual bacteria or fungi. Immediately following washing, the embryos were examined, and healthy embryos were separated from dead or unfertilized eggs and moved into fresh Hanks'. Single Concentration Study: The chemicals were arrayed on a 96-well stock plate, 80 chemicals per plate, 20 mM concentration of each, with 16 DMSO (vehicle) controls. The embryos were exposed to the chemicals (80 Mfinal concentration, renewed daily) by immersion from 0 dpf until 5 dpf. Eighty micromolar was chosen as the highest concentration for two reasons (1) because the stock solutions were prepared at 20 mM in 100% DMSO. On 6 dpf, each embryo/larva was assessed for viability, hatching status and malformations. There were 4 embryos per concentration per chemical (each embryo on a separate microtiter plate). […] Chemical exposures: Zebrafish embryos were exposed in 96-well plates. Briefly, on day 0, approximately 6-8 h after fertilization, zebrafish embryos (with chorions) were placed 1 embryo per well in Millipore Multiscreen Nylon mesh plates (catalog number MANMN4050, Millipore Corp, Bedford, MA) and exposed to nominal concentrations of the chemicals. In each well, 1 ul of the chemical in DMSO from the stock plate was diluted with 250 ul of 10% Hanks' solution; the final DMSO concentration was 0.4% (v/v) in all wells; vehicle controls receives DMSO only. Each plate was sealed with a non-adhesive material (Type A, BioRad, Hercules, CA), covered with a lid, and wrapped in Parafilm to minimize evaporation. All embryos and larvae were kept in a 26C incubator with a 14:10 h light-dark cycle (with lights on at 08:30 h and off at 22:30 h). […]

SMILES | outcome | AC50
CCS(=O)(=O)c1cccnc1S(=O)(=O)NC(=O)Nc1nc(OC)cc(OC)n1 | inactive | 
CNC(=O)/C=C(\C)OP(=O)(OC)OC | inactive | 
CC[C@H](C)[C@H]1O[C@]2(C=C[C@@H]1C)C[C@@H]1C[C@@H](C/C=C(\C)[C@@H](O[C@H]3C[C@H](OC)[C@@H](O[C@H]4C[C@H](OC)[C@@H](O)[C@H](C)O4)[C@H](C)O3)[C@@H](C)/C=C/C=C3\CO[C@@H]4[C@H](O)C(C)=C[C@@H](C(=O)O1)[C@]34O)O2 (tested in a mixture with another compound) |  | 0.0449 µM (active)
COC(=O)c1ccccc1CS(=O)(=O)NC(=O)Nc1nc(OC)cc(OC)n1 | inactive | 
O=C(O)C(F)(F)C(F)(F)C(F)(F)C(F)(F)C(F)(F)C(F)(F)C(F)(F)F | inactive | 
O=C(O)COc1ccc(Cl)cc1Cl | inactive | 
COC(=O)c1ccccc1S(=O)(=O)NC(=O)N(C)c1nc(C)nc(OC)n1 | inactive | 
COP(=O)(OC)OC=C(Cl)Cl |  | 53.8 µM (active)
Oc1ccc(Cl)cc1Cc1ccccc1 |  | 5.12 µM (active) and 9.81 µM (active) and 9.21 µM (active)
Oc1cc(Cl)ccc1Oc1ccc(Cl)cc1Cl |  | 1.48 µM (active) and 4.99 µM (active) and 1.9 µM (active)
Cc1cc(C)nc(NC(=O)NS(=O)(=O)c2ccccc2C(=O)OC2COC2)n1 | inactive | 
COP(=S)(OC)Oc1ccc([N+](=O)[O-])cc1 |  | 16.1 µM (active)
Cc1[nH]c(=O)n(C(C)(C)C)c(=O)c1Cl | inactive | 
O=C1c2ccccc2C(=O)N1SC(Cl)(Cl)Cl |  | 19.3 µM (active)
CCCN(CCOc1c(Cl)cc(Cl)cc1Cl)C(=O)n1ccnc1 |  | 5.63 µM (active)
Clc1ccccc1-c1nnc(-c2ccccc2Cl)nn1 | inactive | 
CCOC1Oc2ccc(OS(C)(=O)=O)cc2C1(C)C (stereo not given) | inactive | 
CCC(C)(NC(=O)c1cc(Cl)c(C)c(Cl)c1)C(=O)CCl (stereo not given) |  | 5.78 µM (active)
COP(=S)(OC)Oc1ccc(SC)c(C)c1 |  | 16.1 µM (active)
COc1cc(OC)nc(NC(=O)NS(=O)(=O)c2cc(NC=O)ccc2C(=O)N(C)C)n1 | inactive | 

SMILES | outcome | AC50
N#Cc1c(Cl)c(Cl)c(Cl)c(C#N)c1Cl |  | 0.187 µM (active)
CNC(=O)Oc1ccccc1OC(C)C | inactive | 
CNC(=O)CSP(=S)(OC)OC | inactive | 
O=[N+]([O-])c1c(Cl)c(Cl)c(Cl)c(Cl)c1Cl |  | 31.1 µM (active)
CC(C)(C)C(O)/C(=C\c1ccc(Cl)cc1Cl)n1cncn1 (stereo not given) |  | 8.76 µM (active)
CCN(CC)C(=O)SCc1ccc(Cl)cc1 |  | 23.4 µM (active)
CNC(=O)Oc1cccc(N=CN(C)C)c1 | inactive | 
CC1(c2ccc(Oc3ccccc3)cc2)OC(=O)N(Nc2ccccc2)C1=O (stereo not given) |  | 0.172 µM (active)
O=C(O)CCCOc1ccc(Cl)cc1Cl |  | 15.6 µM (active)
C#CCN1C(=O)COc2cc(F)c(N3C(=O)C4=C(CCCC4)C3=O)cc21 |  | 4.15 µM (active)
CCCN(CCC)c1c([N+](=O)[O-])cc(C(F)(F)F)cc1[N+](=O)[O-] |  | 0.601 µM (active)
O=C(Nc1ccccc1)Nc1cnns1 | inactive | 
COC(=O)c1ccccc1S(=O)(=O)NC(=O)Nc1nc(C)nc(OC)n1 | inactive | 
O=S(=O)(O)C(F)(F)C(F)(F)C(F)(F)C(F)(F)C(F)(F)C(F)(F)C(F)(F)C(F)(F)F |  | 23.8 µM (active) and 45.6 µM (active) and 7.44 µM (active)
CC(C)OC(=O)Nc1cccc(Cl)c1 |  | 72.3 µM (active)
C[C@H]1[C@H](c2ccc(Cl)cc2)SC(=O)N1C(=O)NC1CCCCC1 | inactive | 
CCOc1nc(NC)nc(NC(=O)NS(=O)(=O)c2ccccc2C(=O)OC)n1 | inactive | 
OCCOc1ccccc1 | inactive | 
O=C(NC(=O)c1c(F)cccc1F)Nc1ccc(OC(F)(F)C(F)OC(F)(F)F)c(Cl)c1 (stereo not given) | inactive | 
CC(C)N(C(=O)COc1nnc(C(F)(F)F)s1)c1ccc(F)cc1 |  | 39.2 µM (active)
